# Test results: publication PMC7862700, “An all-to-all approach to the identification of sequence-specific readers for epigenetic DNA modifications on cytosine”
# Legend:
# Test in all cases: DAPPL (digital affinity profiling via proximity ligation, sequencing); 10 mM Tris-HCl pH 7.5, 50 mM NaCl, 1 mM DTT, 4% glycerol, room temperature, 30 min; GST-TFs on glutathione beads, 16-mer random dsDNA library, 0.1% formaldehyde crosslink after washing; high values mean tight binding
# Conditions in all cases: protein: recombinant; tags: N-terminal GST; dsDNA, one strand shown
# FLI1 = molecular target: T1, FLI1 (Homo sapiens, UniProt Q01543 1-452)
# T1 sequence: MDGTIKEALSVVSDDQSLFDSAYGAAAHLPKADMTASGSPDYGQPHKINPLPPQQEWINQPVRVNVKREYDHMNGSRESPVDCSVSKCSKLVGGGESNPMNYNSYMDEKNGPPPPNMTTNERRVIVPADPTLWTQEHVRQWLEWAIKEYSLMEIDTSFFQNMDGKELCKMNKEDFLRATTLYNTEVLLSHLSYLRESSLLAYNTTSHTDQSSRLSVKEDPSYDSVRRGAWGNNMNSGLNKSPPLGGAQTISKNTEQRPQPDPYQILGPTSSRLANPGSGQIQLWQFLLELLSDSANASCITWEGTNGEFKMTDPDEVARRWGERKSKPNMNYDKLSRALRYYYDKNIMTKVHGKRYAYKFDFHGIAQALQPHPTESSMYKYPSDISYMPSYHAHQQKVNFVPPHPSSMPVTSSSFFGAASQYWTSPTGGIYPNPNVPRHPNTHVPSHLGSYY
# Method in brief: (§1)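 Binding signal is defined as a hexamer's read frequency for one factor over its frequency for the tag-only sample. To obtain reads, GST-fused human transcription factors were expressed in yeast, captured on glutathione beads, barcoded with DNA and pooled with that sample. Pools met 200 nmole of a 16-mer random double-stranded DNA library in Tris/NaCl/DTT/glycerol buffer for 30 min at room temperature before washing, 0.1% formaldehyde crosslinking, proximity ligation (BsaI/T4 ligase, 1 h, 37 °C), PCR and Illumina NextSeq500 sequencing.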
# ELK1 = molecular target: T2, ELK1 (Homo sapiens, UniProt P19419 1-428)
# T2 sequence: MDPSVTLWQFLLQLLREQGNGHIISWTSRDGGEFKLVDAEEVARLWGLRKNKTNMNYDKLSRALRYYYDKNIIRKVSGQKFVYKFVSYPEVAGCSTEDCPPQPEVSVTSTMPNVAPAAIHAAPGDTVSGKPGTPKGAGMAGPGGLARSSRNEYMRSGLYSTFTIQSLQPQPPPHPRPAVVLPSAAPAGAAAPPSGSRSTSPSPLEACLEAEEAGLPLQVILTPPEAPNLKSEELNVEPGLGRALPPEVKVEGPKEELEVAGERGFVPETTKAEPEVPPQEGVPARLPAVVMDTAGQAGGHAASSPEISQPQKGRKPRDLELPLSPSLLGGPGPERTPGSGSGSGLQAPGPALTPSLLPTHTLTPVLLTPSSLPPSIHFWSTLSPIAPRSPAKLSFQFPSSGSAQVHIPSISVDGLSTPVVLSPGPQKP
# Method in brief: as §1
# GABPA = molecular target: T3, GABPA (Homo sapiens, UniProt Q06546 1-454)
# T3 sequence: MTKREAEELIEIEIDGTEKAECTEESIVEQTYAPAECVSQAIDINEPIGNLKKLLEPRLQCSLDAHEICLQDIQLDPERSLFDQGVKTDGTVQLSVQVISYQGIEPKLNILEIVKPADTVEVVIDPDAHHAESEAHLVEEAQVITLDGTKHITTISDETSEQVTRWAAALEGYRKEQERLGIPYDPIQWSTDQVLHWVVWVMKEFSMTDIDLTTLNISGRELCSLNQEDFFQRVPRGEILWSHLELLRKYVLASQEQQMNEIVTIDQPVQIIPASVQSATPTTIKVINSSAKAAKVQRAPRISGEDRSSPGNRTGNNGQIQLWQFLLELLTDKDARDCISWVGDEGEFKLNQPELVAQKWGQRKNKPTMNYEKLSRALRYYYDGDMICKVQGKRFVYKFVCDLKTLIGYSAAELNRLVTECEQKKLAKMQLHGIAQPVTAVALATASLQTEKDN
# Method in brief: as §1
# ERG = molecular target: T4, ERG (Homo sapiens, UniProt P11308 1-479)
# T4 sequence: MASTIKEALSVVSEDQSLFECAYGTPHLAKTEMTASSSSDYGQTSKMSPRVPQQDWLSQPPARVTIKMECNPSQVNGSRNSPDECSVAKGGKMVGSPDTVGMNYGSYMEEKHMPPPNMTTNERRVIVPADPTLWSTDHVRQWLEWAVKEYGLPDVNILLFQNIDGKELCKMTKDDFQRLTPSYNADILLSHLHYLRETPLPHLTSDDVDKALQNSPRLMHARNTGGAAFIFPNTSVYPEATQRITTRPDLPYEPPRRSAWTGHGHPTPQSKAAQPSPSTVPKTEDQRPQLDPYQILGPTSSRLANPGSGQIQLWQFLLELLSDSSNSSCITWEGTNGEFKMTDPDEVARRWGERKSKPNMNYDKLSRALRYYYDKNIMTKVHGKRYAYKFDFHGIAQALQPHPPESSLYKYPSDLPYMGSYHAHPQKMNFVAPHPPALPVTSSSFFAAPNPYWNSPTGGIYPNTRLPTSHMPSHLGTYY
# Method in brief: as §1
# ELF1 = ELF1 (Homo sapiens, UniProt P32519 1-619)
# Sequence of ELF1 (P32519 whole entry): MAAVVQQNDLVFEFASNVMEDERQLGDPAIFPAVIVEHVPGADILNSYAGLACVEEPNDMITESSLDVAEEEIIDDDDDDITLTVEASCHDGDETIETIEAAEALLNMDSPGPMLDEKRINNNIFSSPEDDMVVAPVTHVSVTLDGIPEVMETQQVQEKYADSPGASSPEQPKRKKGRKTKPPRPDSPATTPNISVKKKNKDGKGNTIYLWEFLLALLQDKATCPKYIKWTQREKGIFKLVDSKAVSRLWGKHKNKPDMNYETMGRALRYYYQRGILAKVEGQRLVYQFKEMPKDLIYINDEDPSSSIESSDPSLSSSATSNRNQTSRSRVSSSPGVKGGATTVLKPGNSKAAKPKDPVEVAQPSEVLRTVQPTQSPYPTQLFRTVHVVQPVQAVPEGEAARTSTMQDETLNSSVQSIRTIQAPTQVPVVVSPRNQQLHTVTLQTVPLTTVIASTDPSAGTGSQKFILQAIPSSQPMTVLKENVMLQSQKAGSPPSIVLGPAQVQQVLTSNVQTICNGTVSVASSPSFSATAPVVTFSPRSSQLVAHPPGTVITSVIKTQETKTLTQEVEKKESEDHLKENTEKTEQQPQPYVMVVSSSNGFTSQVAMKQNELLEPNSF
# Method in brief: as §1
# EHF = molecular target: T5, EHF (Homo sapiens, UniProt Q9NZC4 1-300)
# T5 sequence: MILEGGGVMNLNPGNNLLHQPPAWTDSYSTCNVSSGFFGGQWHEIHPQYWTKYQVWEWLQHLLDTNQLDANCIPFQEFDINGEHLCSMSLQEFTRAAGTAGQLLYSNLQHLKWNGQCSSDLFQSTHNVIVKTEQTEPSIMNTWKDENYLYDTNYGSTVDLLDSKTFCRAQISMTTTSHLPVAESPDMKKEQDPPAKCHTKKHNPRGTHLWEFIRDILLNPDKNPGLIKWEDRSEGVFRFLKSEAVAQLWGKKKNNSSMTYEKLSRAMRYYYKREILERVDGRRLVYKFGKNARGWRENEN
# Method in brief: as §1
# SPI1 = SPI1 (Homo sapiens, UniProt P17947 1-270)
# Method in brief: as §1
# SPIB = SPIB (Homo sapiens, UniProt Q01892 1-262)
# Sequence of SPIB (Q01892 whole entry): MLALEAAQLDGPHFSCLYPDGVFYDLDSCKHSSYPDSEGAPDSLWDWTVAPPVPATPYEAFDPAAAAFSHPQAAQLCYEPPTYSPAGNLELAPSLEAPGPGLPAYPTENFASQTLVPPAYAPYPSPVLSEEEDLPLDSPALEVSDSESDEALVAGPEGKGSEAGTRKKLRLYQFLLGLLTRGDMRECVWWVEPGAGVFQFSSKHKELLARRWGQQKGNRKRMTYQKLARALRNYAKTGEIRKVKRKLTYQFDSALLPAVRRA
# Method in brief: as §1
# ELK3 = molecular target: T6, ELK3 (Homo sapiens, UniProt P41970 1-407)
# T6 sequence: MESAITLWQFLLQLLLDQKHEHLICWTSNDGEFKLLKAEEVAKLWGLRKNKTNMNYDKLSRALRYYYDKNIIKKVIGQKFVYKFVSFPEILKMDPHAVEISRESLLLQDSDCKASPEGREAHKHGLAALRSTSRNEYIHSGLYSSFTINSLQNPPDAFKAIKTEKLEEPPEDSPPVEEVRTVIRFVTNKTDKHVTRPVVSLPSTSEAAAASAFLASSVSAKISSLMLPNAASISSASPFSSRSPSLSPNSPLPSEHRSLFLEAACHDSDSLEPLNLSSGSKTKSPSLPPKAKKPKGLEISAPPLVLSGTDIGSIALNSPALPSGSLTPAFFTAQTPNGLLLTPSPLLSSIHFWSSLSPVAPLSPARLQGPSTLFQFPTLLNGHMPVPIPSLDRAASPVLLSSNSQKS
# Method in brief: as §1
# FEV = molecular target: T7, FEV (Homo sapiens, UniProt Q99581 1-238)
# T7 sequence: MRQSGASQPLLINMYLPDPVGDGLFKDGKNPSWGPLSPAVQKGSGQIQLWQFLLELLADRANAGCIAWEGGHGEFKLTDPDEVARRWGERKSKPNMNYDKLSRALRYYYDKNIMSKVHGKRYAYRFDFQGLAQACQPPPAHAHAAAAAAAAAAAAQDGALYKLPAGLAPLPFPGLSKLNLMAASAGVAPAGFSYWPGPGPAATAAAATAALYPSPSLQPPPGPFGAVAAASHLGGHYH
# Method in brief: as §1
# ETV5 = ETV5 (Homo sapiens, UniProt P41161 1-510)
# Sequence of ETV5 (P41161 whole entry): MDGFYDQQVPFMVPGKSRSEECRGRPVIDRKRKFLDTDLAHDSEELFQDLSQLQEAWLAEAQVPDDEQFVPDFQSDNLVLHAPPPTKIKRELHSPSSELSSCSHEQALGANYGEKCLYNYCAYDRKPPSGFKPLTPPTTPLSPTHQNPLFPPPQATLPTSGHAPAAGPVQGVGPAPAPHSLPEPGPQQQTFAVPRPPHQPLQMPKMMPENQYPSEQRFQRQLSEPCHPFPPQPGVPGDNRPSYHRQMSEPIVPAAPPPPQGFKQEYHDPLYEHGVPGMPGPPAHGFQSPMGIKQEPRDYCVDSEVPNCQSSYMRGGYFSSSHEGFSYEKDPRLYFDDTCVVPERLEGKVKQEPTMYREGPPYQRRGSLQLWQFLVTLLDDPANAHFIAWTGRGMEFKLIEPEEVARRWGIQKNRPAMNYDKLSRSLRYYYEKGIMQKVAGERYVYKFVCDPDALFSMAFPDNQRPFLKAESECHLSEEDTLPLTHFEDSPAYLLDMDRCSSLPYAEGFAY
# Method in brief: as §1
# SPIC = molecular target: T8, SPIC (Homo sapiens, UniProt Q8N5J4 1-248)
# T8 sequence: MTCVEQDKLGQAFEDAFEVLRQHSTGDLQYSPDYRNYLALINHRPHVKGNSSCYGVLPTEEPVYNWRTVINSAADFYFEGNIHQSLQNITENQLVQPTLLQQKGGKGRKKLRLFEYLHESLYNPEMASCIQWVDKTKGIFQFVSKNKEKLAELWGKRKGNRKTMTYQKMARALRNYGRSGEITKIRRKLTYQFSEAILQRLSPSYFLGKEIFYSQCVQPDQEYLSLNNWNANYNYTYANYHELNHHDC
# Method in brief: as §1
# ELF4 = ELF4 (Homo sapiens, UniProt Q99607 1-663)
# Sequence of ELF4 (Q99607 whole entry): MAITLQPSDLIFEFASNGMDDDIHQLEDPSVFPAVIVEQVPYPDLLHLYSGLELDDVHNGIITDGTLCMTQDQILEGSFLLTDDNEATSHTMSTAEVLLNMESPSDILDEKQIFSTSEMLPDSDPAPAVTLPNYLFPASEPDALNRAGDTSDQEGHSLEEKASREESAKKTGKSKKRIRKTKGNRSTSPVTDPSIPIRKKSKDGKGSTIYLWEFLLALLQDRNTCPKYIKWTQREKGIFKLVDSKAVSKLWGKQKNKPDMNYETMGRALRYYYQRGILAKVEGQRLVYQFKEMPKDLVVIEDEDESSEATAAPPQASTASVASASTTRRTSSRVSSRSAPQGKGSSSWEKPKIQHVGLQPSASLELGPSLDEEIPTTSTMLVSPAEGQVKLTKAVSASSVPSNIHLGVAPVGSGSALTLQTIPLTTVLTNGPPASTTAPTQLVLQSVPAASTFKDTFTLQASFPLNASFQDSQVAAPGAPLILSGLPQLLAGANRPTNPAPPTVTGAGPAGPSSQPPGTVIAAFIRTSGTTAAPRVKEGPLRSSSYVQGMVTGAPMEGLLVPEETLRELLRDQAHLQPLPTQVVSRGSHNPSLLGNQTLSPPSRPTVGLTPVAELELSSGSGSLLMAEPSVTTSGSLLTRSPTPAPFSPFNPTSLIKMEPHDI
# Method in brief: as §1
# ELK4 = molecular target: T9, ELK4 (Homo sapiens, UniProt P28324-2 1-405)
# T9 sequence: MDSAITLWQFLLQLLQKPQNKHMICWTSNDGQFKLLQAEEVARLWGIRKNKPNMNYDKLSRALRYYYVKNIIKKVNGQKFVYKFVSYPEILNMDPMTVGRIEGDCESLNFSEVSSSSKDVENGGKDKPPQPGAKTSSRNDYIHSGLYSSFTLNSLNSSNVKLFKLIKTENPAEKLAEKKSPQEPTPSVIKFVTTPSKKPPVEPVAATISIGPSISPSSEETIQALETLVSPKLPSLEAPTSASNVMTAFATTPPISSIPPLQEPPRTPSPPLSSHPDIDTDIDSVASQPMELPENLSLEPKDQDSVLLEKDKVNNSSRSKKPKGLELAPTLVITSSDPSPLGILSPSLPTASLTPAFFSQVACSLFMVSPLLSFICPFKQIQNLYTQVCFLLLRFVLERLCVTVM
# Method in brief: as §1
# ETV2 = molecular target: T10, ETV2 (Homo sapiens, UniProt O00321 1-342)
# T10 sequence: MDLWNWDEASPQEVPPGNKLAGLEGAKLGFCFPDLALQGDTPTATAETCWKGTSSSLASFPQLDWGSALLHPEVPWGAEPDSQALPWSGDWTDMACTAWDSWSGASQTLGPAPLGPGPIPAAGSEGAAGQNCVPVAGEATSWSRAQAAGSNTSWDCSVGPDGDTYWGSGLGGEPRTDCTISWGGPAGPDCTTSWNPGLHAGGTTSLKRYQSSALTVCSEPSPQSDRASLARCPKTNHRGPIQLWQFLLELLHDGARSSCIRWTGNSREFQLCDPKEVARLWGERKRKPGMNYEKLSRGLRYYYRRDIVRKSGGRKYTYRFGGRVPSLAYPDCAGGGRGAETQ
# Method in brief: as §1
# ELF3 = molecular target: T11, ELF3 (Homo sapiens, UniProt P78545 1-371)
# T11 sequence: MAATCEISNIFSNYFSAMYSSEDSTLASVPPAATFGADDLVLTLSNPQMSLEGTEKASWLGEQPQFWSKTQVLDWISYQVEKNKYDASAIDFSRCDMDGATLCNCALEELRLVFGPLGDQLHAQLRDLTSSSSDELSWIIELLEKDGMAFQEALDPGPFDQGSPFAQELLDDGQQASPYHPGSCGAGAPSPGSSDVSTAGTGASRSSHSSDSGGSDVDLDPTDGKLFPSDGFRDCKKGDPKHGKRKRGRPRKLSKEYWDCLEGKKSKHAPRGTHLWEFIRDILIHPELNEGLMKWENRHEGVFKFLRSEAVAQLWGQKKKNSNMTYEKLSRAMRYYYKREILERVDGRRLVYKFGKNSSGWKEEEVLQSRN
# Method in brief: as §1
# ETV1 = ETV1 (Homo sapiens, UniProt P50549 1-477)
# Sequence of ETV1 (P50549 whole entry): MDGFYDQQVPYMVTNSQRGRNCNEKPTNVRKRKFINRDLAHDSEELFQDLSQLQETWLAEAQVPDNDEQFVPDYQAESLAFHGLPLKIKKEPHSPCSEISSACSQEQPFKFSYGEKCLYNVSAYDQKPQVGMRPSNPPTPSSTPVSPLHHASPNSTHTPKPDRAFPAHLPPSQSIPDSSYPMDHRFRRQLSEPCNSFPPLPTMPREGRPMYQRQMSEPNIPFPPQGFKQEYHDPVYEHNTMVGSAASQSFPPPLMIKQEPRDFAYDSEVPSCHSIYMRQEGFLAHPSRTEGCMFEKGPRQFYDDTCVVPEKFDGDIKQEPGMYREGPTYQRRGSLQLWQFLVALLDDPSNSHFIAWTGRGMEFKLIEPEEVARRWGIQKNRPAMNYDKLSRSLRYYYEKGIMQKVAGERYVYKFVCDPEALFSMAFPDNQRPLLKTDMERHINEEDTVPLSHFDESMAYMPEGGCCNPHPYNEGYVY
# Method in brief: as §1
sequence,measurement,setting,value
AAGTGC,binding signal,FLI1,"1.32 fold enrichment (6-mer frequency, TF over GST control)"
same,binding signal,ELK1,"1.33 fold enrichment (6-mer frequency, TF over GST control)"
same,binding signal,GABPA,"1.13 fold enrichment (6-mer frequency, TF over GST control)"
same,binding signal,ERG,"1.32 fold enrichment (6-mer frequency, TF over GST control)"
same,binding signal,ELF1,"1.28 fold enrichment (6-mer frequency, TF over GST control)"
same,binding signal,EHF,"1.34 fold enrichment (6-mer frequency, TF over GST control)"
same,binding signal,SPI1,"1.67 fold enrichment (6-mer frequency, TF over GST control)"
same,binding signal,SPIB,"1.34 fold enrichment (6-mer frequency, TF over GST control)"
same,binding signal,ELK3,"1.39 fold enrichment (6-mer frequency, TF over GST control)"
same,binding signal,FEV,"1.32 fold enrichment (6-mer frequency, TF over GST control)"
same,binding signal,ETV5,"1.33 fold enrichment (6-mer frequency, TF over GST control)"
same,binding signal,SPIC,"1.5 fold enrichment (6-mer frequency, TF over GST control)"
same,binding signal,ELF4,"1.29 fold enrichment (6-mer frequency, TF over GST control)"
same,binding signal,ELK4,"1.21 fold enrichment (6-mer frequency, TF over GST control)"
same,binding signal,ETV2,"1.35 fold enrichment (6-mer frequency, TF over GST control)"
same,binding signal,ELF3,"1.33 fold enrichment (6-mer frequency, TF over GST control)"
same,binding signal,ETV1,"1.25 fold enrichment (6-mer frequency, TF over GST control)"
